# Mdm2-MdmX inh = inhibitors of human Mdm2-MdmX association, primary screen, cell-based, luminescence, split luciferase, SaOS-2, uHTS | SaOS-2 split-luciferase Mdm2/MdmX complementation | inhibition, % at 8 µM | 3% of 330,000 active | AID 485346, 2010;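 active = inhibition of at least 50% at 8 µM in the primary screen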
# Target sequence (O15151 whole entry, looked up): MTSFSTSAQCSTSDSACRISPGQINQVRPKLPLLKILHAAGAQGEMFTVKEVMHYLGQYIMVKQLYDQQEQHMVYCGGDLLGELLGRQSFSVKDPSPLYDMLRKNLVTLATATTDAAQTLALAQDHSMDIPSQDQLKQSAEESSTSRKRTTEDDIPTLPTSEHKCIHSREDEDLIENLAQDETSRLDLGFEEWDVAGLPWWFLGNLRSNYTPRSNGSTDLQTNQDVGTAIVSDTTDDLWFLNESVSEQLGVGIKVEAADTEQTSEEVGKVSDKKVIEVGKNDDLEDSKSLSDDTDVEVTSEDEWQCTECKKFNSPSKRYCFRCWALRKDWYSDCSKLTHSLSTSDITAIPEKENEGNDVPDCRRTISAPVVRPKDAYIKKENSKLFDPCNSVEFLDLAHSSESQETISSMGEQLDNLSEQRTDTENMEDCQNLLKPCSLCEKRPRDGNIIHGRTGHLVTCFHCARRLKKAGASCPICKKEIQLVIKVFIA
# Target sequence (Q00987 whole entry, looked up): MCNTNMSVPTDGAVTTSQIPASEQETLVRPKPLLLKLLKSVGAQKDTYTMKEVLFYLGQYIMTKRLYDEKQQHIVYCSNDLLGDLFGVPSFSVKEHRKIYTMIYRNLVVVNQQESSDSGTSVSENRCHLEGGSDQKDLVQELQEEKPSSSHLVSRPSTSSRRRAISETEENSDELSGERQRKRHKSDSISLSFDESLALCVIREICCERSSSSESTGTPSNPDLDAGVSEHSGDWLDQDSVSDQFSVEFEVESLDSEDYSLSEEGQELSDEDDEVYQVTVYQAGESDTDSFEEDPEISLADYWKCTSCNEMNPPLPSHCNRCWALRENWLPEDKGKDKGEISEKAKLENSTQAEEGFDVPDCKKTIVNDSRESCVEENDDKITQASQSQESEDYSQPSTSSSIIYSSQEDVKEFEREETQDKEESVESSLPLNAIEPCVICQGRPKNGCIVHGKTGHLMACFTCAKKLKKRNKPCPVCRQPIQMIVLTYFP
# CSC inhib = cancer stem cell viability inhibitors, primary screen, luminescence | AID 2717, 2010 | 1.1% of 300,000 active | inhibition, % at 7.5 µM | cancer stem cell-like cells viability; in the data active = inhibition above about 75%; inconclusive = no clear call, values can overlap the other calls; tested in HMLE shEcad cells
# GRIN3A LBD mod = binders of NR3A ligand-binding domain, primary screen, biophysical, differential scanning fluorimetry, uHTS. Glutamate receptor ionotropic, NMDA 3A (GRIN3A) ligand-binding domain. NR3A LBD differential scanning fluorimetry, Tm shift; 0% = protein alone, 100% = glycine-bound protein. Tm shift relative to glycine control, % at 25 µM. 2.5% of 340,000 active;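 active = melting temperature shift of at least 10% of the positive control shift, at one fixed dose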
# SKKanGAS inh = S. pyogenes SKKanGAS growth inhibitors in kanamycin, primary screen, streptokinase expression inhibitor project, SKKanGAS strain, BacTiter-Glo luminescence; 6 h; inhibition, % at 7.5 µM; 1.3% of 300,000 active; AID 1662, 2009;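 active = mean replicate score, as percent of positive control median, at least 50; inconclusive = mean below 50 but one replicate at or above 50; inactive = mean and every replicate below 50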;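 also: strain carries kanamycin resistance gene driven by streptokinase promoter and grows in 40 µg/ml kanamycin; loss of luminescence reflects streptokinase promoter inhibition or plain growth inhibition; 0% = median of DMSO wells and 100% = positive control at its reference dose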
# Beta apoptosis = inhibitors of cytokine-induced beta cell apoptosis, primary screen, luminescence; INS-1E cytokine-induced death, ATP luminescence, 48 h; percent of positive-control rescue, neutral wells zero; protection from apoptosis, % (concentration not given with the values); 0.8% of 300,000 active; AID 435005, 2010;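 active = Every replicate reaches about 75%, or at least half do and their mean reaches it too, limit read from the data; inconclusive = At least half of replicates reach the limit but their mean does not; inactive = Under half of replicates reach the limit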;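 also: 0% = cytokine-treated negative control wells and 100% = positive control rescue; higher means more ATP so stronger rescue from cytokine killing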
# MPTP inh = mitochondrial permeability transition pore inhibitors, primary screen, biochemical, isolated mouse mitochondria, absorbance; AID 602449, 2012; Ca2+ swelling absorbance, 30 min; inhibition, % at 10 µM; 1.4% of 360,000 active;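 active = inhibition of 50% or more, scaled per plate between neutral and stimulator controls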;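 also: 0% = DMSO wells given calcium and 100% = 1 mM EGTA wells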
# Rh123 counter = fluorescence retest of MPTP screen hits in isolated mitochondria, single concentration; inhibition, % at 10 µM; AID 624504, 2012; membrane potential, Rhodamine 123 fluorescence; 78% of 5,000 active; shares compounds with MPTP inh; in the data active = inhibition above about 22%;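 also: 0% = DMSO vehicle and 100% = positive control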
# MPTP swell DR = mitochondrial permeability transition pore inhibitors, dose response, biochemical, absorbance, uHTS hits; shares compounds with MPTP inh; isolated mitochondria swelling; IC50, µM; 58% of 780 active; in the data active = IC50 below about 20 µM
# MPTP cs DR = fluorescent counter-screen in isolated mitochondria, dose response, counter-screen for MPTP inhibitor project, biochemical, fluorescence, uHTS hits | shares compounds with MPTP inh | isolated mitochondria counterscreen, fluorescence read-out | IC50, µM | 49% of 780 active | AID 651564, 2012; in the data active = IC50 below about 80 µM
# The depositor's hits bear a star; i = inactive; u = inconclusive; x = not tested or not shown. Shown are actives, neighbours in structure and some others; about 6.9% of the full set was active somewhere.
SMILES,Mdm2-MdmX inh,CSC inhib,GRIN3A LBD mod,SKKanGAS inh,Beta apoptosis,MPTP inh,Rh123 counter,others
COc1cc(C)ccc1OCCCCOc1ccccc1C(C)=O,-2.5,3.4,3.0,9.5,4.8,95.3*,84.8*,
N#CCC(=O)Nc1ccc(C(=O)NCCC(c2ccccc2)c2ccccc2)cc1,9.2,-3.3,-2.0,10.8,3.9,0.4,x,
Cc1ccc(OCc2nnc(SCC(=O)N3C(C)CCCC3C)o2)cc1 (centres undefined),19.9,7.4,-2.2,-1.3,-0.9,-0.2,x,
COc1ccccc1OCCNC(=O)Nc1ccc(Br)cc1,3.8,5.8,-4.1,-1.2,6.4,84.7*,81.7*,
CC(C)NC(=O)Cn1cc(C(=O)C(=O)N2CCOCC2)c2ccccc21,13.6,0.7,1.6,-0.4,-2.5,-0.5,x,
O=C(NC(Cc1c[nH]c2ccccc12)C(=O)O)c1cccs1 (centres undefined),2.7,10.7,-5.5,-6.4,-1.5,0.1,x,
CC(=O)c1c(C)[nH]c(C(=O)Nc2cccc(C(F)(F)F)c2)c1C,22.5,18.9,-5.8,3.3,2.3,70.1*,86.4*,
O=C(Nc1cccc(C(F)(F)F)c1)c1cc(-c2ccc(F)cc2)on1,2.5,x,-9.3,-10.5,-7.8,66.8*,15.7,MPTP swell DR=>100;MPTP cs DR=>80
O=S(=O)(NCCN1CCOCC1)c1ccc(Oc2ccccc2Cl)cc1,8.5,6.9,-0.8,-2.9,4.8,75.4*,34.8*,
O=C(NCCc1ccc(Cl)cc1)Nc1cccc(Cl)c1,31.4,-13.3,20.5*,-2.9,-5.5,94.9*,93.5*,
Cc1ccc2nc(N(CCCN(C)C)C(=O)COc3ccc(Cl)cc3)sc2c1,-0.1,-15.6,0.0,-5.8,3.2,55.7*,-19.0,MPTP swell DR=4.23*;MPTP cs DR=77.9*
COc1ccc(CCN=Cc2c(C)[nH]n(-c3ccc([N+](=O)[O-])cc3)c2=O)cc1OC,2.1,15.5,-3.4,-0.4,5.9,0.9,x,
COc1ccc(Cc2nnc(NC(=O)Nc3ccccc3)s2)cc1OC,16.1,-2.3,-3.1,-2.5,-2.8,-0.1,x,
COc1ccc(C(CNS(=O)(=O)c2ccc(F)cc2)N2CCN(C)CC2)cc1 (centres undefined),7.5,x,-1.8,35.7,0.0,-0.8,x,
O=S(=O)(Nc1nccs1)c1cnc(Cl)c(Br)c1,8.5,-10.7,-3.2,1.1,-0.4,4.4,x,
CCn1c(O)c(/C=C2\C=Nc3ccccc32)sc1=Nc1ccccc1,1.2,19.6,12.0*,7.8,1.4,52.6*,58.9*,
COc1ccc(/C=C/C(=O)O/N=C(\N)c2ccccn2)cc1OC,-84.0,-2.2,0.1,x,-1.7,-1.7,x,
CC(=O)N1CCCc2cc(S(=O)(=O)NCCC3=CCCCC3)ccc21,23.4,-6.5,-0.3,-4.0,22.7,51.0*,23.4*,
CC(C)n1nccc1N(Cc1ccc(Br)cc1)S(=O)(=O)c1ccccc1,28.4,x,-1.2,4.7,2.3,1.3,x,
FC(F)(F)c1cccc(CNC(=S)Nc2ccccc2)c1,-2.8,20.1,-0.7,16.0,1.6,82.1*,94.8*,
Cc1ccc(C2C(C#N)=C(N)Oc3cc(N)ccc32)cc1 (centres undefined),3.0,27.2,-8.8,-1.2,1.7,1.1,x,
N#Cc1ccc(CN2CCN(C(=O)CCNS(=O)(=O)c3ccc(F)c(Cl)c3)CC2)cc1,24.3,x,-1.5,x,5.2,0.1,x,
CC(C)CC(OC(=O)c1nsc(Cl)c1Cl)C(=O)NCC1CCCO1 (centres undefined),-12.6,-2.7,1.3,0.8,6.0,-2.2,x,
Cc1ccc(OCC(O)Cn2c(=N)n(CCN3CCOCC3)c3ccccc32)cc1 (centres undefined),-6.0,-4.4,-0.7,1.4,1.9,51.6*,-0.2,MPTP swell DR=i;MPTP cs DR=>80
CCC(=O)N1CCc2cc(S(=O)(=O)NCCC(=O)N3CCc4ccccc4C3)ccc21,25.3,-8.5,2.7,0.7,23.7,76.4*,61.1*,
SMILES,Mdm2-MdmX inh,CSC inhib,GRIN3A LBD mod,SKKanGAS inh,Beta apoptosis,MPTP inh,Rh123 counter,others
CSCC[C@H](NC(=O)c1ccc(Cl)c([N+](=O)[O-])c1)c1nc2ccccc2[nH]1,12.1,8.5,-10.7,-0.7,-1.1,58.7*,83.0*,
C=CC[n+]1c(-c2ccc(OCC)cc2)csc1NNC(=O)Nc1ccccc1,10.4,u,-2.9,18.1,98.8*,65.8*,78.7*,
O=C(Nc1nc(-c2cccs2)cs1)c1ccco1,-110.8,-12.2,-1.3,4.6,x,-0.4,x,
Fc1ccc(COc2ccccc2CNCc2ccncc2)cc1,34.8,-8.9,-9.6,2.3,2.0,-0.1,x,
N#C/C(=C(/O)CSc1ccccc1C(=O)O)c1nc2ccccc2s1,19.3,-5.0,-10.3,-25.4,x,-0.5,x,
COCCN(C(=O)COC(=O)c1cccc2ccccc12)c1c(N)n(Cc2ccccc2)c(=O)[nH]c1=O,8.4,-15.9,6.2,-5.5,-6.1,0.1,x,
c1ccc(-c2csc3ncnc(NCc4ccccn4)c23)cc1,39.9,-4.7,0.5,3.3,22.0,62.0*,33.4*,
O=C(C1=COCCO1)N(Cc1nnc(-c2ccccc2Cl)o1)C1CC1,-2.0,-16.5,0.4,x,-4.3,-1.0,x,
O=C(Nc1cccc(F)c1)Nc1ccc2c(c1)CCC2,-50.8,x,42.6*,-2.3,-0.5,66.8*,92.5*,
CS(=O)(=O)NNC(=O)c1cc2cc3ccccc3nc2s1,24.0,-8.8,-0.4,x,2.3,-3.2,x,
O=C(NCCc1ccc(F)cc1)Nc1ccc([N+](=O)[O-])cc1,-1.1,-2.0,4.7,x,10.6,81.8*,79.2*,
COc1ccc(-c2nc(N3CCN(C)CC3)sc2-c2ccc(OC)cc2)cc1,-4.5,36.2,-1.7,0.0,6.8,74.3*,-18.0,MPTP swell DR=i;MPTP cs DR=>80
Cc1nn(CCCC(=O)NCc2ccco2)c(=O)c2nn(-c3ccccc3)c(C)c12,26.1,-23.1,-2.2,-3.4,-3.5,-1.7,x,
CSc1cccc(CN2CCC(CO)(Cc3cccc(C(F)(F)F)c3)CC2)c1,45.9,31.4,0.8,1.7,3.8,72.2*,-8.1,MPTP swell DR=5.25*;MPTP cs DR=40.5*
CC1CCN(S(=O)(=O)c2ccc(C(=O)Nc3ccccc3-c3nc4ccccc4[nH]3)cc2)CC1,37.5,17.1,30.7*,2.6,11.1,94.5*,64.3*,
Cc1cc(O)c(/C=N/OCc2ccc(Cl)cc2Cl)c(=O)o1,17.3,6.0,-3.3,-6.6,-7.4,0.2,x,

# Screening data as filed in PubChem.
